Screening results (PubChem BioAssay)
This is a sample that favours compounds with a hit; in the whole collection about 0.84% have one here.
PPARg SRC3 recr – PPARgamma agonists recruiting SRC-3 coactivator, primary screen, biochemical; Peroxisome proliferator-activated receptor gamma (Homo sapiens), P37231; biochemical PPARgamma/SRC-3 coactivator recruitment assay; activation, % at 8 µM; hit rate 0.26% among 200,000; AID 731, 2007; in the data active = activation above about 23%;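 note: 0% = DMSO and 100% = reference agonist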
PPARg SRC2 recr – agonists of PPARg-SRC-2 recruitment, primary screen, biochemical, HTS | Peroxisome proliferator-activated receptor gamma (Homo sapiens), P37231 | PPARgamma LBD-SRC-2 recruitment | activation, % at 8 µM | hit rate 0.34% among 200,000;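 note: 0% = vehicle and 100% = reference agonist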
SRC3 TRFRET art – TR-FRET detection interference compounds, artefact control for PPARgamma SRC-3 recruitment agonists, biochemical, TR-FRET ratio; TR-FRET artefact counter-screen, PPARgamma/SRC-3 format; hits give high values; hit rate 0.39% among 99,000; AID 1048, 2008; TR-FRET ratio at 8 µM; in the data active = TR-FRET ratio above about 2000
PPARg SRC-1 ag – PPARgamma agonists recruiting SRC-1 coactivator, primary screen, biochemical; activation, % at 8 µM; hit rate 0.41% among 200,000; PPARgamma-SRC-1 coactivator recruitment biochemical assay; Peroxisome proliferator-activated receptor gamma (Homo sapiens), P37231; AID 631, 2007; in the data active = activation above about 19%;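 note: 0% = DMSO and 100% = reference agonist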
SRC2 TRFRET art – TR-FRET signal artefacts, primary screen, artefact control for PPARgamma SRC-2 agonist project, biochemical; TR-FRET artefact counter-screen; hits give high values; TR-FRET ratio at 8 µM; hit rate 0.4% among 200,000; in the data active = TR-FRET ratio above about 2000
SRC1 TRFRET art – TR-FRET detection interference compounds, primary screen, artefact control for PPARgamma SRC-1 recruitment agonists, biochemical, TR-FRET emission ratio; TR-FRET ratio at 8 µM; hit rate 0.34% among 99,000; TR-FRET detection artefact counter-screen; hits give high values; in the data active = TR-FRET ratio above about 2300
PPARg SRC2 ag – agonists of PPARgamma SRC-2 coactivator recruitment, confirmation, biochemical, HTS. hit rate 52% among 790. biochemical SRC-2 recruitment by PPARgamma. shares compounds with PPARg SRC3 recr. AID 1297, 2008. activation, % at 8 µM;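 note: 0% = vehicle alone and 100% = reference agonist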
PPARg SRC1 conf – PPARgamma agonists recruiting SRC-1 coactivator, confirmation, biochemical. shares compounds with PPARg SRC3 recr. PPARgamma–SRC-1 coactivator recruitment biochemical assay. activation, % at 8 µM. hit rate 43% among 790; in the data active = activation above about 20%;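 note: 0% = vehicle wells and 100% = reference agonist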
PPARg SRC3 conf – PPARgamma-driven SRC-3 coactivator recruitment agonists, confirmation, biochemical | biochemical PPARgamma-SRC-3 coactivator recruitment, agonist mode | hit rate 29% among 790 | shares compounds with PPARg SRC3 recr | activation, % at 8 µM; in the data active = activation above about 24%;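 note: 0% = vehicle wells and 100% = reference agonist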
Active calls of the source: *; nt = no result given. Cut-off read from the data, not from the text of the source, unless noted: active = activation above about 22%; inactive = the rest.

SMILES | PPARg SRC3 recr | PPARg SRC2 recr | SRC3 TRFRET art | PPARg SRC-1 ag | SRC2 TRFRET art | SRC1 TRFRET art | PPARg SRC2 ag | PPARg SRC1 conf | PPARg SRC3 conf
Cc1onc(-c2ccccc2Cl)c1C(=O)Nc1ccc(F)c(F)c1 | 18.3 | 1.1 | nt | 1.2 | 1401 | nt | nt | nt | nt
Cc1ccccc1-n1nc(-c2cccnc2)cc1C(=O)NN | 1.9 | 1.3 | 1528 | 9.1 | 1722 | 1968 | nt | nt | nt
CCOc1ccc(C/C(O)=C2\C(=O)CC(C)(C)CC2=NCC(=O)O)cc1OCC | 0.2 | -7.1 | 1383 | 0.1 | 1476 | 1735 | nt | nt | nt
O=c1cc(O)nc(-c2ccc(Cl)cc2)s1 | 0.4 | 5.5 | 1529 | -12.2 | 1583 | 1478 | nt | nt | nt
O=S(=O)(Cc1ccc(Cl)cc1)c1ccccc1-c1nnc(-c2ccccc2)o1 | 17.4 | 25.7* | nt | 10.1 | 2006* | nt | 0.6 | 3.4 | -0.2
Cc1cc(C)nc(N2CCCC(CCC(=O)NCc3ccc(F)c(F)c3)C2)n1 (stereo unspecified) | 0.9 | 9.1 | 1419 | -1.4 | 1601 | 1320 | nt | nt | nt
C=CCn1c(NC(C)c2cc(Cl)ccc2O)nc2ccccc21 (stereo unspecified) | 28.1* | 27.1* | nt | 41.0* | 1650 | nt | 19.0 | 31.8* | 31.5*
Cc1ccccc1S(=O)(=O)Nc1nc2ccccc2nc1N1CCOCC1 | 33.8* | 26.6* | nt | 25.5* | 2102* | nt | 43.4* | 37.3* | 27.9*
CCn1c(=O)cc(SCC(=O)NCc2cccnc2)c2ccccc21 | 2.3 | 18.0 | nt | 20.6* | 1938 | nt | 19.5 | 13.6 | 11.5
O=C(c1ccccc1)N1CCSc2sccc2C1=O | 11.9 | 28.9* | 2052* | 20.4 | 2115* | 2582* | 39.5* | 31.7* | 24.3*
Cc1[nH]c(=S)c(C#N)c2c1CCCC2 | 8.6 | -1.7 | 1735 | 5.1 | 1539 | 1916 | nt | nt | nt
CCC1CCCCN1C(=O)CSc1nnc(-c2ccc(OC)cc2)o1 (stereo unspecified) | 15.4 | 5.2 | nt | -1.9 | 1364 | nt | nt | nt | nt
CCN(CC)c1ccc(/C=C2\NC(=O)NC2=O)cc1 | 12.6 | 25.4* | 1594 | 14.9 | 1573 | 2555* | 11.2 | 9.3 | 6.6
COc1ccc(-c2nc(S(=O)(=O)c3ccccc3)c(N3CCOCC3)o2)cc1 | 0.4 | 6.0 | 1343 | 3.8 | 1502 | 1614 | nt | nt | nt
O=C(Nc1ccccc1)c1ccc(-c2ccccc2)s1 | 16.9 | 38.5* | 2060* | 39.4* | 2178* | 2787* | 43.5* | 34.6* | 26.2*
CCOC(=O)c1sc(=S)n(-c2ccccc2)c1SC | 3.3 | -1.1 | nt | -2.8 | 1626 | nt | nt | nt | nt
CSc1cc(-c2ccc(Cl)cc2)[nH]c(=O)c1C#N | -2.0 | -4.6 | 1471 | 2.9 | 1403 | 1498 | nt | nt | nt
Cc1[nH][nH]c(=O)c1C(c1c(C)[nH][nH]c1=O)c1cn(Cc2ccccc2Cl)c2ccccc12 | 1.5 | 1.3 | 1729 | 5.2 | 1564 | 2085 | nt | nt | nt
COCCn1c(=NC(=O)c2cc(-c3cccs3)nc3ccccc23)sc2cc(S(N)(=O)=O)ccc21 | 1.5 | 3.0 | 1939 | 5.2 | 1698 | 1979 | nt | nt | nt
Cc1nn(CC(=O)Nc2ccc(Cl)cn2)c(C)c1Br | 2.2 | -2.7 | 1445 | 3.5 | 1211 | 1820 | nt | nt | nt
N#Cc1ccc(-c2ccc(F)cc2)nc1SCC(=O)Nc1sc2c(c1C#N)CCC2 | 8.7 | 2.4 | nt | 19.5* | 1696 | nt | 20.8 | 10.1 | 9.6
N#Cc1ccsc1NC(=O)CN1CCN(S(=O)(=O)c2ccc3ccccc3c2)CC1 | 8.0 | 27.8* | 2536* | 18.6 | 2346* | 2399* | 11.2 | 9.9 | 5.5
Cc1onc(-c2c(F)cccc2Cl)c1C(=O)Nc1nnc(C2CC2)s1 | 7.0 | 7.9 | nt | 6.8 | 1619 | nt | nt | nt | nt
Cc1nn(Cc2ccccc2Cl)c(C)c1C(=O)NCCN1C(=O)S/C(=C\c2ccccc2)C1=O | 22.9* | 18.4 | 1547 | 23.2* | 1519 | 1779 | 5.9 | 21.8* | 13.8
O=[N+]([O-])c1ccc(C2Nc3cccc4cccc(c34)N2)cc1 | 6.8 | 17.0 | 1578 | 20.8* | 1698 | 1856 | 4.6 | 1.4 | 2.6
SMILES | PPARg SRC3 recr | PPARg SRC2 recr | SRC3 TRFRET art | PPARg SRC-1 ag | SRC2 TRFRET art | SRC1 TRFRET art | PPARg SRC2 ag | PPARg SRC1 conf | PPARg SRC3 conf
C#CCNC(=O)C1=C[C@H](C2CCCCC2)C[C@H](OCc2ccc(CO)cc2)O1 | 2.4 | 14.8 | 1716 | 24.4* | 1615 | 1703 | 1.0 | 1.1 | 1.2
CCn1c(=O)cc(SCC(=O)Nc2ccc3c(c2)OCCO3)c2ccccc21 | 92.3* | 84.9* | nt | 68.6* | 3434* | nt | 65.0* | 45.7* | 43.4*
CN(C)c1ccc(NC(=O)CSc2nc(N)c(C(=O)Nc3ccc(N(C)C)cc3)s2)cc1 | 19.6 | 24.1* | nt | 13.2 | 1835 | nt | 6.7 | 10.8 | 4.5
CCOc1ccc(CNc2ccc(N3CCCC3)cc2)cc1 | 22.4 | 29.4* | nt | 11.5 | 1770 | nt | 11.4 | 5.4 | 5.6
O=C(Cc1cccs1)Nc1ccc(-c2nnc(-c3ccco3)o2)cc1 | -1.1 | 1.8 | 1376 | 1.2 | 1464 | 1636 | nt | nt | nt
COc1cnn(-c2ccccc2)c(=O)c1SCc1ccc(Cl)cc1Cl | 2.5 | 6.2 | nt | -1.1 | 1479 | nt | nt | nt | nt
Cc1cccc(-n2c(=S)[nH]c3sc4c(c3c2=O)CCc2ccccc2-4)c1 | 20.8 | 36.1* | 2699* | 25.9* | 2315* | 2821* | 33.9* | 22.2* | 24.2*
COc1cc(/C=C(\C#N)C(=O)Nc2ccccc2C(=O)O)cc(Cl)c1OC | 48.5* | 11.1 | 1321 | 31.3* | 1524 | 1551 | 32.5* | 51.2* | 45.8*
O=CN(c1ccccc1)c1ccc2ccccc2c1 | 0.4 | -0.6 | 1548 | -4.9 | 1498 | 1619 | nt | nt | nt
O=C(O)c1ccc(N2C(=O)/C(=C/C=C/c3ccccc3)SC2=S)cc1 | 6.1 | 4.0 | 1466 | 8.3 | 1585 | 1703 | nt | nt | nt
CN(C)c1ccc(/C=C/C=C2/SC(=S)N(c3ccccc3)C2=O)cc1 | 9.3 | 12.9 | nt | 19.8* | 1683 | nt | 30.2* | 21.3* | 18.9
CC(NCC1(N2CCOCC2)CCCCC1)C(=O)Nc1ccc(Cl)cc1Cl (stereo unspecified) | 0.0 | 3.4 | 1513 | -5.9 | 1643 | 1818 | nt | nt | nt
COc1ccc(N2CC(NC(=O)Nc3ccccc3)CC2=O)cc1 (stereo unspecified) | 10.9 | 7.9 | 1550 | 0.5 | 1485 | 1759 | nt | nt | nt
O=C(O)[C@H]1CCCC[C@H]1C(=O)Nc1ccc(Nc2ccccc2)cc1 | 23.9 | 27.4* | nt | 7.3 | 1526 | nt | 11.1 | 6.3 | 7.2
